Screening data as filed in PubChem.
Pf growth 96h: P. falciparum growth inhibition at 96 hour, primary screen for plastid delayed-death inhibitors; P. falciparum luciferase reporter growth, 96 h; Potency, µM (titrated, usually from 28.7 µM), without a hit: at the highest dose activity change, negative = inhibition, hits mostly inhibitors; hit rate 6.9% among 320,000; also: potency is read from the fitted curve at half-maximal effect; % is scaled to controls: 0 for no effect and ±100 for the full control effect
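P. falciparum expressing integrated firefly luciferase, in erythrocytes at 2% hematocrit, 0.05% parasitemia, incubated with compounds 96 h at 37 C, 5% CO2. Growth inhibition read as loss of luminescence; two-generation exposure targets delayed-death apicoplast inhibitors.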
AMA1-RON2 inh: disrupts binding of P. falciparum AMA1 to RON2. AlphaScreen AMA1-biotinylated RON2 peptide binding. Potency, µM (series often up to 58.2 µM), without a hit: at the top dose activity change, negative = inhibition, most hits filed as inhibitors. hit rate 0.2% among 360,000. AID 720542;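 also: potency is read from the fitted curve at half-maximal effect; 0% = vehicle wells and -100% = peptide control; nearly all actives have a fitted effect of over 45% in size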
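AMA1 (3D7) with his tag at 25 nM final met compounds first, then biotinylated RON2 peptide at 25 nM; detection used donor plus acceptor beads, 10 µg/mL apiece, read by AlphaScreen after 30 min at room temperature.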
AmpC no deterg: inhibitors of E. coli AmpC beta-lactamase without detergent; AmpC nitrocefin hydrolysis, absorbance 480 nm, 0.0001% Triton; P00811; hit rate 0.52% among 330,000; Potency, µM (doses to about 57.1 µM), for inactives: at the top dose activity change, negative = inhibition, most hits filed as inhibitors;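 also: potency is read from the fitted curve at half-maximal effect; plate controls were no compound for no effect and no enzyme for full effect; nearly all actives have a fitted effect of over 20% in size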
Target sequence (P00811 whole entry, looked up): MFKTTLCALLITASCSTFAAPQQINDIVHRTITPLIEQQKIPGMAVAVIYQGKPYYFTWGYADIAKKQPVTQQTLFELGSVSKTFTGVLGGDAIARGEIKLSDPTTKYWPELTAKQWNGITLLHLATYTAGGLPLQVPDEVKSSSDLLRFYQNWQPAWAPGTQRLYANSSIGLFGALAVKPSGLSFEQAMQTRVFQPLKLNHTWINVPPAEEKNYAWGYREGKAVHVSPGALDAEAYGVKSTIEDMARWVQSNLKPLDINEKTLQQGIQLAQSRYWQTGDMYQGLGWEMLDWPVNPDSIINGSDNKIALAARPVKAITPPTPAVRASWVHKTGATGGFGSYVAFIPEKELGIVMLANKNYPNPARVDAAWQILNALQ
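AmpC (5.3 nM in the dispensed reagent) in 20 mM phosphate pH 7.0 with 0.01% (detergent screen) or 0.0001% Triton X-100 was preincubated with compounds for 15 min at room temperature. Nitrocefin was then added from an 800 uM solution, and hydrolysis was followed at 480 nm.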
HCV inh: inhibitors of hepatitis C virus infection; AID 651820; Potency, µM (top dose mostly 41.8 µM), for inactives: top-dose activity change, negative = inhibition, actives largely listed as inhibitors; Huh7.5.1 HCVcc-Cre infection, luciferase reporter, 44 h; hit rate 3.4% among 340,000; also: potency is read from the fitted curve at half-maximal effect; % is scaled to controls: 0 for no effect and ±100 for the full control effect
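A cell-based infection assay in which seeded cells (1,000 per well) receive test compound after 4 h, are inoculated with HCVcc-Cre at approximately 0.5 moi, and are incubated 44 h before luminescence detection.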
AmpC detergent: AmpC beta-lactamase inhibition with detergent present. P00811. AmpC hydrolysis of nitrocefin, absorbance 480 nm, 0.01% Triton. Potency, µM (titrated, usually from 114 µM), without a hit: top-dose activity change, negative = inhibition, usual class: inhibitors. hit rate 0.041% among 370,000. AID 485294;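 also: potency is read from the fitted curve at half-maximal effect; 0% = no-compound wells and -100% = no-enzyme wells; nearly all actives have a fitted effect of over 25% in size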
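AmpC (5.3 nM in the dispensed reagent) in 20 mM phosphate pH 7.0 with 0.01% (detergent screen) or 0.0001% Triton X-100 was preincubated with compounds for 15 min at room temperature. Nitrocefin was then added from an 800 uM solution, and hydrolysis was followed at 480 nm.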
Pf growth 48h: inhibits P. falciparum growth in the first generation, 48 h; P. falciparum luciferase growth in erythrocytes, 48 h; Potency, µM (top dose mostly 28.7 µM), without a hit: top-dose activity change, negative = inhibition, usual class: inhibitors; hit rate 5.9% among 310,000; AID 504832; also: potency is read from the fitted curve at half-maximal effect; % is scaled to controls: 0 for no effect and ±100 for the full control effect
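In quantitative HTS format, infected erythrocytes bearing luciferase-reporter parasites were treated for a single generation at 37 C. Luminescence after adding detection reagent served as the growth measure.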
CLK4 cf ADPGlo: CLK4 (human) kinase inhibition, ADP-Glo confirmation; shares compounds with Pf growth 48h; Potency, µM (top dose mostly 80 µM), for the others: top-dose activity, negative = inhibition, usual class: inhibitors; hit rate 80% among 65; recombinant Clk4, RS peptide, ADP-Glo luminescence
CLK4 ADP FP: CLK4 (human) inhibition, Transcreener FP confirmation | recombinant Clk4, ADP Transcreener FP, RS peptide | Potency, µM (series often up to 80 µM), without a hit: top-dose activity, negative = inhibition, most hits filed as inhibitors | shares compounds with Pf growth 48h | hit rate 70% among 65
The depositor's hits bear a star; i = inactive; ? = inconclusive; . = no result given; ! = not active in a repeat; [ ] = dose if it differs, or a comment. Shown are actives, neighbours in structure and some others; about 11% of the full set was active somewhere. Calls follow the shape of the dose curve; as a rule, active = well fitted curve in the direction sought with a large enough effect; inconclusive = small, poorly fitted or top-dose-only effect, or another doubt; inactive = no such curve, though single readings can be large; an effect the other way counts as inactive or inconclusive.

SMILES	Pf growth 96h	AMA1-RON2 inh	AmpC no deterg	HCV inh	AmpC detergent	Pf growth 48h	others
CCc1ccc(OC)c(-c2csc(N)n2)c1	12µM*	-14%	-21%	?	2%	19%
O=C(CCSCc1ccccc1F)NCc1ccc(F)cc1	2.3µM*	2%	-6%	7%	-19%	.
NC(=O)c1nsc(C(=O)N(c2ccccc2F)C(C(=O)NCc2ccccc2)c2ccc(O)cc2)c1N (stereo not drawn)	22%	13%	?	?	2%	?
OCCC1CN(Cc2nc3ccc(F)cc3[nH]2)CCN1C1CCCC1 (stereo not drawn)	3%	109%	-10%	-8%	6%	11%
CC(C)c1nc(SCC(=O)Nc2nc3c(s2)CCCC3)c2ccccc2n1	?	-20%	-16%	?	-3%	?
O=C(NCc1ccccc1F)c1cccc(NC(=O)N2CCSc3ncccc32)c1	.	.	.	.	15%	.
CCOc1ccc2nc(NC3=NCN(Cc4ccco4)CN3)nc(C)c2c1	15µM*	.	-17%	.	?	?
CN(C)S(=O)(=O)c1cccc(-c2nn(-c3ccccc3)cc2/C=C(\C#N)c2nc3ccccc3[nH]2)c1	1.5µM*	18%	-40%	?	-12%	2.1µM*
COc1ccccc1C(=O)Nc1c(C(=O)Nc2ccccc2F)oc2ccccc12	.	.	.	.	-13%	.
CC(=O)c1cccc(NC(=O)C2CCCCC2)c1	1.5µM*	1%	-10%	0%	-7%	8%
O=C(Nc1cccc(Cl)c1)C1CCCN(c2nn3cc(-c4ccc(F)cc4)nc3s2)C1 (stereo not drawn)	.	.	.	.	20%	.
CCN(CC)S(=O)(=O)c1ccc2c(c1)N(CC(=O)Nc1ccc(F)cc1F)C(=O)C1CCCN21 (stereo not drawn)	.	.	.	.	4%	.
c1ccc(Oc2ccc(-c3ccnc4nc(N5CCN(c6ccccc6)CC5)nn34)cc2)cc1	?	2%	-15%	?	-3%	?
COc1cc(NC(=O)Cn2c(=O)nc(-c3ccccc3F)c3cc(Cl)ccc32)cc(OC)c1	.	.	.	.	0%	.
CCN(CC)C(=O)Cn1c(=O)cc(C)c2c(C)nn(-c3cccc(Cl)c3C)c21	.	.	.	.	3%	.
CCN1CCN(S(=O)(=O)c2ccc(Cl)c(C(=O)N(CCc3ccccc3)Cc3ccccc3)c2)CC1	.	-15%	.	13µM*	.	.
Cc1cccc(-c2ccc3ncnc(NCc4cccs4)c3c2)c1	3.3µM*	.	-45%	.	-6%	3.7µM*!	CLK4 cf ADPGlo=7.9µM*;CLK4 ADP FP=16µM*
CSc1nn(Cc2cccc(Cl)c2)c(N(C(C)=O)C(C)=O)c1S(=O)(=O)c1ccccc1	.	.	.	.	3%	.
CCOC(=O)c1cc2c(ccn2C)n1CC(=O)N1CCCC(C)C1 (stereo not drawn)	?	-33%	4%	-6%	1%	-1%
Cn1ccc2cc(-c3ccc4ncnc(NCc5ccc6c(c5)OCO6)c4c3)ccc21	?	.	-28%	.	-2%	13µM*	CLK4 cf ADPGlo=?;CLK4 ADP FP=-17%
CCOC(=O)c1sc2ccccc2c1S(=O)(=O)Nc1ccc(N(C)C)cc1	.	.	.	.	22%	.
CC(Oc1ccccc1)C(=O)N1CCN(c2ccc(N3CCCCCC3)nn2)CC1 (stereo not drawn)	10µM*	0%	52%	?	-2%	?
COc1ccc(C(CC(=O)c2ccccc2)CC(=O)c2ccccc2)cc1	?	3%	-34%	-24%	1%	?
Cc1csc(CNc2ncnc3ccc(-c4ccc5c(c4)OCO5)cc23)c1	3.3µM*	.	-36%	.	?	10µM*	CLK4 cf ADPGlo=0.16µM*;CLK4 ADP FP=0.16µM*
COc1ccc(OC)c(-c2csc(NC(=O)COC(=O)C3(C)CC3(Cl)Cl)n2)c1 (stereo not drawn)	-1%	8%	-37%	14µM*	-14%	?
SMILES	Pf growth 96h	AMA1-RON2 inh	AmpC no deterg	HCV inh	AmpC detergent	Pf growth 48h	others
CCn1cc(SCC(=O)NC2CCCC2)c2ccccc21	?	-14%	1%	-21%	-1%	7.4µM*
CC(=Nc1ccc(O)cc1)c1sc2ccccc2c1O	42%	-7%	-39%	13µM*	-4%	128%
O=C(Nc1ccccc1N1CCCC1)c1cccnc1	.	-10%	-13%	-23%	1%	9%
Cc1ccc(NC(=O)C2CCCO2)cc1[N+](=O)[O-] (stereo not drawn)	2.6µM*	20%	-5%	-14%	-8%	45%
CCn1c(C(=O)NCc2cc(Br)ccc2OC)cc2oc3ccccc3c21	.	.	.	.	-11%	.
COc1ccc(CN2CCNC(=O)C2CC(=O)N(C)Cc2nccs2)cc1OC (stereo not drawn)	9.3µM*	4%	22%	3%	-6%	-8%
Cc1cc(C)c(CN2CCC(CO)(CCOc3ccccc3)CC2)cc1C	0%	7%	66%	?	-7%	6.6µM*
Clc1ccccc1-c1ccc2ncnc(NCc3cccs3)c2c1	3.7µM*	.	-21%	.	?	5.9µM*	CLK4 cf ADPGlo=6.3µM*;CLK4 ADP FP=?
Cc1cccc(CNc2ncnc3ccc(-c4ccoc4)cc23)c1	8.3µM*	.	-30%	.	-10%	15µM*	CLK4 cf ADPGlo=0.25µM*;CLK4 ADP FP=0.28µM*
COc1ccccc1CCNC(=O)/C(=C/c1cccnc1)NC(=O)c1ccccc1	10µM*	0%	-23%	-7%	-13%	-11%
